As usually defined, the inhibition is the drop in the measured response relative to a control, in per cent.

The structures appear in SMILES notation. The whole screen tested about 98,000 compounds, of which about 4,900 (5%) were called active. This excerpt belongs to a sample that is enriched for actives. A number with no mark means an inactive call. No stated cut-off is given here; in the data, active means inhibition above about 30%; inactive means the rest.

The assay in a line: yeast control strain growth suppression – counter-screen for post-Golgi transport modulator project, primary screen (AID 738). Conditions: efflux-deficient yeast background strain, growth absorbance A615, 16 h; at 10 µM; hits give high values.
As to `CCCn1c(SCC(N)=O)nnc1C(C)C`, the inhibition was 5.31%.
Next, `COc1cccc(OCC(O)CN2CCN(CCO)CC2)c1` (stereo not given): -4.45%.
The result for `C=CCn1c(-c2ccc3[nH]c(C)c(C)c3c2)n[nH]c1=S` reads 3.87%.
Next, `O=C(Nc1ccc(Br)cc1)C1CCC(=O)N1Cc1ccccc1Cl` (stereo not given): -0.46%; `COc1ccc(C(c2nnnn2Cc2cccs2)N2CCN(c3ccccc3)CC2)cc1OC` (stereo not given): 11.7%; `C=CCNC(=O)c1csc(-c2ccccc2)n1`: -0.15%.
Consider `CN(C(=O)CSc1nnnn1-c1ccccc1)C1CCCCC1`, for which the inhibition is 38% (active).
As to `COC(=O)c1cc(C(=O)OC)cc(N2C(=O)CC(N3CCN(c4ccccc4)CC3)C2=O)c1` (stereo not given), the inhibition was -1.95%.
The result for `Cc1ccccc1NC(=S)Nc1cccc([N+](=O)[O-])c1` reads -0.57%; that for `Cc1ccc(NC(=O)N2CCC(c3nc4c(nnn4Cc4c(F)cccc4Cl)c(=O)[nH]3)CC2)cc1`, 8.76%; that for `CC1CCc2c(sc(NC(=O)c3ccc(Cn4cc(Br)cn4)o3)c2C(N)=O)C1` (stereo not given), 10.8%.
The result for `O=C1NC(Nc2nc3ccccc3s2)(C(F)(F)F)C(=O)N1C1CCCCC1` (stereo not given) reads 47.7% (active).
Consider `CCC(=O)OCc1c(C(F)(F)F)nn(C)c1Oc1cccc(C(F)(F)F)c1`, for which the inhibition was -7.2%.
`Cc1cc(C)cc(NC(=O)N2CCC(NC(=O)c3ccc(F)cc3)CC2)c1`: the inhibition was 37.4% (active).
As to `Cc1ccccc1CS(=O)(=O)CC1(O)CCN(C(=O)c2cccc(C(F)(F)F)c2)CC1`, the inhibition is 4.49%.
For the molecule `COc1ccc(-c2nnc(SCC(=O)NC3CCCCC3)o2)cc1OC`, the inhibition was -2.95%.
Next, `Cc1cccc(N2C(=O)C3C(c4ccccc4)OC4(C(=O)c5ccccc5C4=O)C3C2=O)c1` (stereo not given): -14.2%.
The result for `COCCN1C(=O)c2oc3c(C)cc(C)cc3c(=O)c2C1c1cccc(O)c1` (stereo not given) reads 4.63%; that for `COc1ccc(OCC(=O)NN2Cc3ccccc3C2=N)cc1`, 30.9% (active).
The result for `C/C(=N\NC(=O)c1ccccc1C)c1ccc(N2CCOCC2)cc1` reads -0.44%.
Regarding `O=C(NCCc1ccccc1)c1ccc(NC2=NC3CS(=O)(=O)CC3S2)cc1` (stereo not given), the inhibition was -1.06%.
Take `COC(=O)c1[nH]c2ccccc2c1NC(=O)CN1CCCc2ccccc21`: the inhibition was 43.4% (active).
Next, `Cc1cccc(NC(=O)c2ccc3ccccc3n2)n1`: 12.6%.
Next, `CC(C)(C)c1cc2cccnc2n1Cc1ccccc1`: 7.46%; `COC(=O)CN(C(=S)Nc1ccc(Cl)cc1)C1CC(=O)N(c2ccc(OC)cc2)C1=O` (stereo not given): 7.41%; `CCOc1ccc2[nH]c(=O)c(CN(Cc3nnnn3Cc3ccccc3)CC3CCCO3)cc2c1` (stereo not given): 0.14%.
On to `O=C(NCCc1ccccn1)c1ccc(COc2ccccc2)o1`, for which the inhibition was -1.77%.
The result for `O=C(OCC(O)C(O)COC(=O)c1ccccc1)c1ccccc1` (stereo not given) reads 5.59%; that for `COc1ccccc1-n1nnnc1S(=O)(=O)Cc1ccc(Cl)cc1`, 32.4% (active); that for `O=C1c2cccc3cc(Br)cc(c23)C(=O)N1Nc1ccccc1`, 12.1%.
Next, `CC(CNc1ccc([N+](=O)[O-])cc1)NC(=O)c1ccccc1Br` (stereo not given): 1.54%.
The result for `CC1C/C(=N/NC(=O)c2cccs2)CC(C)(C)C1` (stereo not given) reads 9.76%; that for `Cn1c(=O)c(C(=O)Nc2ncccn2)c(O)c2ccccc21`, 44.2% (active).
For `Cc1ccc(S(=O)(=O)N(CC(=O)N2CCc3ccccc3C2)c2cccc(Cl)c2)cc1`, the inhibition was 53.7% (active).
The result for `N#CC1=C(N)N(c2ccc(F)cc2)C(=O)C1` reads 1.63%; that for `Cc1nnc(SCC(=O)N2CCc3ccccc3C2)s1`, 1.25%.
The result for `CNS(=O)(=O)c1cnccc1N1CCN(c2cccc(C)c2)CC1` reads 1.59%; that for `CCCCN=C1N/C(=C\c2ccco2)C(=O)N1c1ccccc1`, 13.4%.
Next, `O=C(Nc1cc(-c2nn(CC(=O)N3CCCCC3)c(=O)c3ccccc23)ccc1N1CCOCC1)c1ccc(Cl)cc1`: 0.85%; `O=C1c2ccccc2C(=O)c2c1cccc2N1CCN(Cc2ccccc2)CC1`: 17.7%; `Cc1ccc2c(c1)c1ncnc(N3CCc4ccccc4C3)c1n2C`: 30% (active).
Take `O=S(=O)(c1ccc(F)cc1)n1ccc(-c2cnc(-c3ccccc3)s2)n1`: the inhibition was 6.8%.
Next, `COc1cc(OC)c(C(=O)NC2CCCCCC2)cc1OC`: 46.5% (active); `Cc1ccc(SCC(=O)NC(=O)NCc2ccco2)c(C)c1`: 2.9%.
The result for `O=C(NNC(=O)c1cccnc1)Nc1ccccc1` reads 8.65%; that for `COC(=O)c1cc(OC)ccc1-c1ccc(OC)cc1`, 18.8%.
As to `CCC1(C)Cc2c(sc3nnn(CC(=O)Nc4ccc(Cl)cc4)c(=O)c23)CO1` (stereo not given), the inhibition was 6.74%.
As for `C=CC[n+]1c(-c2ccc(C)cc2)csc1NNC(=O)Nc1ccccc1`, the inhibition was 40.7% (active).
The result for `Cc1cc2c(c(=O)n1C)C(C(C)C)C(C#N)=C(N)O2` (stereo not given) reads -3.4%; that for `Cc1ccc2c(c1)c1ncn(CCC3=CCCCC3)c(=O)c1n2C`, 21.9%.
`COc1cccc(/C=N/NC(=O)c2cccc([N+](=O)[O-])c2)c1OS(=O)(=O)c1ccc(C)cc1`: the inhibition is 6.93%.
Next, `CN(C)/C=C(\C#N)C(=O)c1cccnc1Oc1cccc(F)c1`: 10.6%; `O=C(Nc1ccc2c(c1)CCC2)c1cccc(S(=O)(=O)N2CCN(c3ccc(F)cc3)CC2)c1`: 17.8%; `Cc1ccc2c(c1)N(C(=O)CCC(=O)N1CCc3ccccc3C1)CCO2`: 36.4% (active).
Next, `CCOc1ccc(CNC(=O)C2CCC(=O)N2C2CCCC2)cc1OC` (stereo not given): 13.3%; `Cc1cc(C)c2cc(CN(Cc3cccs3)Cc3nnnn3CC3CCCO3)c(=O)[nH]c2c1` (stereo not given): 17%; `Clc1ccc(-n2nnnc2CN2CCCCC2)cc1Cl`: -0.16%.
The result for `Cn1nc([N+](=O)[O-])nc1Sc1ccc(C(C)(C)C)cc1` reads 11.6%.
For the molecule `CN(C)c1ccc(NC(=S)N(CCc2ccccc2)C2CC(=O)N(c3c(Cl)cccc3Cl)C2=O)cc1` (stereo not given), the inhibition is 5.66%.
Next, `N#Cc1ccsc1NC(=O)CN1CCCCC1`: 3.25%; `Cc1cc(-c2ccc(/C=N/n3cnnc3)o2)c([N+](=O)[O-])cc1C`: 39.1% (active); `COc1ccccc1N1CCN(C(=O)c2cc(-c3ccc(Cl)c(Cl)c3)on2)CC1`: 2.68%.
The result for `CCCCCn1c(SCCC(C)C)nc2c1c(=O)[nH]c(=O)n2C` reads 35.5% (active); that for `Cc1ccc(Oc2ccc(N)cc2)cc1`, 28.3%.
Next, `COc1cc(/C=N\NC(=O)C2C(=O)NCC2c2ccccc2)cc(OC)c1O` (stereo not given): -0.14%; `CC(=O)NNc1cc(=O)c2c(=O)n(C)c(=O)n(C)c2[nH]1`: 0.97%; `CC1CCCC(C)N1CCCNC(=O)c1cc2c(=O)n(C)c3ccccc3c2n1C` (stereo not given): 1.45%.
For `Cc1nn(C)c(Oc2ccc(Cl)cc2)c1C=O`, the inhibition is 2.69%.
The result for `COc1cccc2c1OCC(C(=O)NCc1ccc(Cl)cc1Cl)=C2` reads 9.54%.
On to `Cc1cc2ccccc2n1CCNC(=O)COc1ccc2ccccc2c1`, for which the inhibition is 44.7% (active).
Consider `CN1C(=O)C(CC(N)=O)N(NC(=O)c2ccc(Cl)cc2)C1=S` (stereo not given), for which the inhibition is -2.73%.
Regarding `Cc1cc(OCCOc2cccc3cccnc23)c(C)cc1Cl`, the inhibition was 7.3%.
Next, `COc1ccc(NC(=O)Nc2ccc3nsnc3c2)cc1`: -5.25%; `CCOC(=O)/C(C#N)=C/c1ccc(OCC(=O)Nc2ccccc2)c(OC)c1`: 2.95%.
The result for `CSc1nc(N)c(C#N)c(-c2ccccc2Cl)c1C#N` reads 68.3% (active); that for `O=C(NCC1CCC(C(=O)O)CC1)OCc1ccccc1` (stereo not given), 8.23%.
Next, `Cc1ccccc1-c1nnc(SCC(=O)NCc2ccc3c(c2)OCO3)n1C`: 12.7%; `COc1ccc(C(=O)c2c(C)oc3cc([N+](=O)[O-])c(O)c([N+](=O)[O-])c23)cc1`: 15%.
Turning to `O=C(OCN1C(=O)c2ccccc2C1=O)/C(=C\c1ccco1)NC(=O)c1ccccc1`, the inhibition is -11.4%.
`CC1=NN(C(=O)c2ccccc2Br)C(O)(c2cccnc2)C1` (stereo not given): the inhibition is 9.36%.
In the case of `CC(C)c1ccc(NS(=O)(=O)c2cn(C)c(=O)n(C)c2=O)cc1`, the inhibition is 94.4% (active).
Next, `COc1ccc(CC(=O)Nc2ccc(-c3nnc(-c4ccc(C)cc4)o3)cc2)cc1`: 5.16%; `CCCc1cc(-c2n[nH]c(=S)n2Cc2ccccc2)cs1`: 37.9% (active).
The result for `CCC(=O)c1ccc(OCC(O)CN2C(=O)NC(C)(C)C2=O)cc1` (stereo not given) reads 7.58%.
Regarding `Cn1c(=O)n(C)c2cc(S(=O)(=O)N3CCCc4ccccc43)ccc21`, the inhibition was -3.51%.
Next, `Cn1nc(-c2ccccc2)c(-c2nc(-c3ccc(Cl)cc3)no2)c1Cl`: -5.95%; `CCCCNC(=O)C(=O)c1ccccc1NC(C)=O`: 7.01%.
As to `CCCCN(CC)C(=O)CN(C)S(=O)(=O)c1cccc2nsnc12`, the inhibition is 7.72%.
In the case of `Cc1noc(C)c1COC(=O)c1cc2ccccc2cc1O`, the inhibition is 19.3%.
The result for `CCN(CC)C(=O)CSc1nnc(CNc2ccc(F)cc2)n1Cc1ccco1` reads 7.51%.
The result for `N#Cc1ccc(Oc2cc(C(F)(F)F)nc(-c3ccccn3)n2)cc1` reads 1.51%; that for `O=C(c1ccco1)N1CCN(C(=O)C2c3ccccc3Oc3ccccc32)CC1`, 0.85%.
Next, `CCc1ccc(C(=O)CSc2nnc(C)c(=O)[nH]2)cc1`: 22%; `Cc1cc(C)c2c3c(sc2n1)C(c1ccccc1)C(C#N)=C(N)O3` (stereo not given): 72.8% (active).
In the case of `CC1Cc2ccccc2N1C(=O)c1cc2sccc2n1Cc1ccccc1` (stereo not given), the inhibition is 15.2%.

Source of the values: PubChem BioAssay AID738 (SRMLSC, 2007).
